Assay outcomes from PubChem BioAssay.
Only some compounds are listed: those with a hit (about 0.19% of all), similar ones and a draw of the others.
Bim-Bcl-W = inhibitors of Bim binding to Bcl-W, primary screen, biochemical, multiplexed, bead-based flow cytometry; AID 952, 2007; 190,000 tested, 0.02% active; Bcl-2-like protein 2 (Homo sapiens), Q92843; Bim peptide-Bcl-W binding; inhibition, % at 10 µM;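 note: 0% = bound tracer without compound and 100% = peptide blocker; higher means less fluorescent Bim peptide bound to Bcl-W beads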
Bcl-2 Bim block = inhibitors of Bim-Bcl-2 binding, primary screen, biochemical, multiplexed, human Bcl-2 family; Apoptosis regulator Bcl-2 (Homo sapiens), P10415; 190,000 tested, 0.06% active; AID 950, 2007; inhibition, % at 10 µM; Bead-based flow cytometry, Bim peptide-Bcl-2 binding; in the data active = inhibition above about 40%;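 note: 0% = no compound wells with probe peptide and 100% = reference peptide inhibitor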
Bim-Bcl-XL = inhibitors of Bim-Bcl-XL binding, primary screen, biochemical, multiplexed, bead flow cytometry, human Bcl-XL. AID 1007, 2008. 190,000 tested, 0.04% active. inhibition, % at 10 µM. Bim peptide-Bcl-XL binding, fluorescence. Bcl-2-like protein 1 (Homo sapiens), Q07817
Bim-Bcl-B = inhibitors of Bim-Bcl-B binding, primary screen, biochemical, multiplexed, human Bcl-2 family. Bcl-2-like protein 10 (Homo sapiens), Q9HD36. 190,000 tested, 0.073% active. bead-based flow cytometry, Bim peptide-Bcl-B binding. inhibition, % at 10 µM;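 note: 0% = tracer peptide without compound and 100% = reference inhibitor peptide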
Bfl-1 Bim block = inhibitors of Bim binding to Bfl-1, primary screen, biochemical, multiplexed, bead-based flow cytometry; 190,000 tested, 0.12% active; Bim-Bfl-1 binding inhibition; inhibition, % at 10 µM; AID 1008, 2008; Bcl-2-related protein A1 (Homo sapiens), Q16548;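 note: 0% = wells without compound plus tracer and 100% = blocker peptide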
Target sequence (Q16548 whole entry, looked up): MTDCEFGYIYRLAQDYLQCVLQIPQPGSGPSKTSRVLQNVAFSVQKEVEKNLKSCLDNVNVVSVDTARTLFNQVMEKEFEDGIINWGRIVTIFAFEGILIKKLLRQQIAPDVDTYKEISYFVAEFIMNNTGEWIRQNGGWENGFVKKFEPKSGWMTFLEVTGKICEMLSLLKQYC
Bim-Bcl-XL DR = Bim-Bcl-XL interaction inhibitors, hit retest, confirmation, biochemical, dose response, multiplexed, HTS hits; shares compounds with Bfl-1 Bim block; bead-based flow cytometry, Bim-Bcl-XL binding; inhibition of binding at 100 µM; 40 tested, under 10 active; AID 2084, 2009; call rule not given here
* marks the source's active call; other numbers are inactive results; / = no result given. Cut-off read from the data, not from the text of the source, unless noted: active = inhibition above about 40%.

SMILES	Bim-Bcl-W	Bcl-2 Bim block	Bim-Bcl-XL	Bim-Bcl-B	Bfl-1 Bim block	others
COc1ccc(C2CN(C)CC2C(=O)c2ccc(F)cc2)cc1Cl (stereo unspecified)	2	81*	4	77*	59*
CN1CC(C(=O)c2ccc(F)cc2)C(c2c(F)cccc2Cl)C1 (stereo unspecified)	5	0	7	0	5
CC1(C(O)(C#CCN2CCCCC2)c2ccccc2)CCCC1 (stereo unspecified)	3	-3	-3	-3	-4
Cc1ccc2c(c1)C1CN(C)CCC1N2C(=O)Nc1cccc(Cl)c1 (stereo unspecified)	16	85*	19	/	/
O=C1NC(=O)C2(Cc3c(nc4ccccn4c3=O)N3CCCCCC32)C(=O)N1Cc1ccccc1 (stereo unspecified)	0	4	-4	59*	-1	Bim-Bcl-XL DR=3.8
Cc1ccc2c(c1)C1CN(C)CCC1N2C(=S)Nc1cccnc1 (stereo unspecified)	-1	-3	-2	-7	-4
COC(=O)C1C2c3ccccc3OC1(C)N=c1s/c(=C/c3cnn(C)c3C)c(=O)n12 (stereo unspecified)	19	27	18	73*	11
Cc1ccc(-c2nc(N3CCOCC3)s[n+]2-c2ccccc2)cc1	4	13	11	-42	53*
Cc1ccc(S(=O)(=O)N(c2cc(Cl)c(O)c(Cl)c2)P(=O)(OC(C)C)OC(C)C)cc1	0	0	-1	-4	-5
CCN1CCN(c2ccc(N)c(C)c2)CC1	0	0	1	9	-1
